Data on three compounds can be found in PubChem BioAssay (EPA / NIEHS).

Read-out in experiment [1]: C-C motif chemokine 2 (Homo sapiens) (UniProt P13500)
Briefly: BSK_KF3CT_MCP1: BioMAP Diversity Plus: KF3CT Assay for Monocyte Chemoattractant Protein 1 (MCP1/CCL2) Biomarker Activity (AID 2283073). Conditions: primary human keratinocytes with fibroblasts; actives raise or lower the signal. In outline: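 Human keratinocyte–foreskin fibroblast co-culture; MCP-1 measured by ELISA 24 h after dosing. Bidirectional fit vs DMSO; cytotoxicity tracked by SRB total protein in parallel cultures.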

Read-out in experiment [2]: Matrix Metallopeptidase 9 (MMP9), MMP9 (gene 4318)
The experiment can be described thus: BSK_KF3CT_MMP9: BioMAP Diversity Plus: KF3CT Assay for Matrix Metallopeptidase 9 (MMP9) Biomarker Activity (AID 2283074).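 As to AC50: MMP9 protein level quantified by ELISA in the co-culture.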 Conditions: primary human keratinocytes with fibroblasts; actives raise or lower the signal. In outline:
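Human keratinocyte/foreskin fibroblast co-culture; compound added; 24 h; MMP-9 by ELISA; bidirectional fit vs DMSO baseline.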

Read-out in experiment [3]: urokinase plasminogen activator (uPA), PLAU (gene 5328)
The experiment can be described thus: BSK_KF3CT_uPA: BioMAP Diversity Plus: KF3CT Assay for urokinase plasminogen activator (uPA) Biomarker Activity (AID 2283075). Conditions: primary human keratinocytes with fibroblasts; actives raise or lower the signal. Summed up: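 ELISA readout of uPA, analyzed for signal gain or loss relative to DMSO, from a human primary keratinocyte–foreskin fibroblast co-culture measured 24 h after chemical treatment.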

Read-out in experiment [4]: CD40, CD40 (gene 958)
The experiment can be described thus: BSK_LPS_CD40: BioMAP Diversity Plus: LPS Assay for CD40 Biomarker Activity (AID 2283076). Conditions: primary human HUVEC with PBMC; actives raise or lower the signal. Summed up:
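HUVEC plus PBMC co-culture stimulated with LPS; CD40 quantified by ELISA 24 h after compound dosing. Fitting was bidirectional relative to DMSO. SRB staining of parallel cultures flagged overt cytotoxicity.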

Read-out in experiment [5]: E-selectin (Homo sapiens) (UniProt P16581)
Briefly: BSK_LPS_Eselectin: BioMAP Diversity Plus: LPS Assay for Eselectin Biomarker Activity (AID 2283077). Conditions: primary human HUVEC with PBMC; actives raise or lower the signal. Summed up: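 Human umbilical vein endothelial cells co-cultured with PBMC under LPS stimulation; cell-surface E-selectin measured by ELISA 24 h after dosing. Change in either direction versus DMSO, with SRB total-protein staining in parallel cultures for cytotoxicity.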

Read-out in experiment [6]: Interleukin-8 (IL8), CXCL8 (gene 3576)
The experiment can be described thus: BSK_LPS_IL8: BioMAP Diversity Plus: LPS Assay for Interleukin-8 (IL8) Biomarker Activity (AID 2283078). Conditions: primary human HUVEC with PBMC; actives raise or lower the signal. Summed up:
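Human umbilical vein endothelial cells co-cultured with PBMC, LPS-stimulated, exposed to compound for 24 h. IL-8 quantified by ELISA; fitted in both directions against DMSO, with SRB total-protein staining of parallel cultures for cytotoxicity.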

A short description of experiment [7]: BSK_LPS_SRB: Viability Assessment in the BioMAP Diversity Plus: LPS Assay (AID 2283079).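 Also: total protein by sulforhodamine B absorbance as a cytotoxicity measure; measured one day after compound addition; fitted in both directions against DMSO so loss or gain of signal counts.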 Conditions: primary human HUVEC with PBMC. In outline:
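Co-culture of human umbilical vein endothelial cells and PBMC, read 24 h after dosing. Total protein by 0.1% SRB staining after 10% TCA fixation, absorbance at 560 nm; bidirectional fit against DMSO.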

Read-out in experiment [8]: Interleukin-1 alpha (IL1a), IL1A (gene 3552)
Briefly: BSK_LPS_IL1a: BioMAP Diversity Plus: LPS Assay for Interleukin-1 alpha (IL1a) Biomarker Activity (AID 2283080). Conditions: primary human HUVEC with PBMC; actives raise or lower the signal. In outline: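 Human umbilical vein endothelial cells co-cultured with PBMC and stimulated with LPS; IL-1a measured by ELISA 24 h after dosing. Bidirectional fitting against DMSO; cytotoxicity checked by SRB staining in parallel cultures.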

Read-out in experiment [9]: Monocyte Chemoattractant Protein-1 (MCP1), CCL2 (gene 6347)
The experiment can be described thus: BSK_LPS_MCP1: BioMAP Diversity Plus: LPS Assay for Monocyte Chemoattractant Protein-1 (MCP1) Biomarker Activity (AID 2283081). Conditions: primary human HUVEC with PBMC; actives raise or lower the signal. In outline:
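Human umbilical vein endothelial cells co-cultured with PBMC, LPS-stimulated; secreted MCP-1 measured by ELISA 24 h after compound addition. Bidirectional curve fitting against DMSO baseline; SRB total-protein staining in parallel cultures for cytotoxicity.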

A short description of experiment [10]: BSK_LPS_PGE2: BioMAP Diversity Plus: LPS Assay for Prostaglandin E2 (PGE2) Biomarker Activity (AID 2283082). Conditions: primary human HUVEC with PBMC; actives raise or lower the signal. Summed up: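 Endpoint derived from bidirectional curve fitting versus DMSO of ELISA-measured PGE2 in LPS-stimulated human primary vascular co-culture (HUVEC with PBMC) harvested at 24 h.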

Read-out in experiment [11]: Macrophage colony-stimulating factor (MCSF), CSF1 (gene 1435)
The experiment can be described thus: BSK_LPS_MCSF: BioMAP Diversity Plus: LPS Assay for Macrophage colony-stimulating factor (MCSF) Biomarker Activity (AID 2283083). Conditions: primary human HUVEC with PBMC; actives raise or lower the signal. Summed up: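 HUVEC–PBMC co-culture, M-CSF measured by ELISA 24 h after chemical dosing. Fitted in both directions relative to DMSO as negative control; overt cytotoxicity assessed by SRB total-protein staining in parallel cultures.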

Read-out in experiment [12]: Tissue Factor, F3 (gene 2152)
The experiment can be described thus: BSK_LPS_TissueFactor: BioMAP Diversity Plus: LPS Assay for Tissue Factor Biomarker Activity (AID 2283084). Conditions: primary human HUVEC with PBMC; actives raise or lower the signal. In outline:
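Human umbilical vein endothelial cells co-cultured with PBMC were dosed with compound. Cell-surface CD142 was measured by ELISA 24 h later. Activity was fitted bidirectionally against DMSO, with SRB total-protein staining in parallel cultures for cytotoxicity.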

Read-out in experiment [13]: Tumor necrosis factor (Homo sapiens) (UniProt P01375)
Briefly: BSK_LPS_TNFa: BioMAP Diversity Plus: LPS Assay for Tumour Necrosis Factor alpha (TNFa) Biomarker Activity (AID 2283085). Conditions: primary human HUVEC with PBMC; actives raise or lower the signal. In outline:
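Primary human vascular co-culture of HUVEC and PBMC; TNFa ELISA 24 h after treatment, analysed as increase or decrease relative to DMSO control.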

Read-out in experiment [14]: Vascular cell adhesion molecule 1 (VCAM1), VCAM1 (gene 7412)
The experiment can be described thus: BSK_LPS_VCAM1: BioMAP Diversity Plus: LPS Assay for Vascular cell adhesion molecule 1 (VCAM1) Biomarker Activity (AID 2283086). Conditions: primary human HUVEC with PBMC; actives raise or lower the signal. Summed up: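 Primary human vascular co-culture (umbilical vein endothelium plus PBMC) stimulated with LPS received chemical; 24 h later VCAM-1 was read by ELISA. Overt cytotoxicity was assessed by sulforhodamine B staining of parallel cultures at the same time point.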

Read-out in a further experiment: CD38, CD38 (gene 952)
Briefly: BSK_SAg_CD38: BioMAP Diversity Plus: SAg Assay for CD38 Biomarker Activity (AID 2283087). Conditions: primary human HUVEC with PBMC; actives raise or lower the signal. Summed up: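 Fluorescence ELISA of cell-surface CD38 served as the read-out, with either increase or decrease fitted against DMSO controls. Cells were a human umbilical vein endothelium plus PBMC co-culture under SEB/TSST-1 stimulation, measured 24 h after dosing.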

Read-out in experiment [15]: CD40, CD40 (gene 958)
The experiment can be described thus: BSK_SAg_CD40: BioMAP Diversity Plus: SAg Assay for CD40 Biomarker Activity (AID 2283088). Conditions: primary human HUVEC with PBMC; actives raise or lower the signal. In outline: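 HUVEC plus PBMC co-culture, superantigen-activated, with CD40 read by ELISA 24 h after dosing. Curves fitted in both directions against DMSO. Overt cytotoxicity checked by parallel SRB total-protein staining.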

Read-out in the next experiment: CD69, CD69 (gene 969)
The experiment can be described thus: BSK_SAg_CD69: BioMAP Diversity Plus: SAg Assay for CD69 Biomarker Activity (AID 2283089).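 As to AC50: cell surface CD69 protein quantified by ELISA with fluorescence detection.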 Conditions: primary human HUVEC with PBMC; actives raise or lower the signal. In outline:
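Endothelial/PBMC co-culture; chemical added; 24 h incubation; CD69 ELISA with fluorescence detection; bidirectional fit vs DMSO.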

Read-out in experiment [16]: Monocyte Chemoattractant Protein-1 (MCP1), CCL2 (gene 6347)
The experiment can be described thus: BSK_SAg_MCP1: BioMAP Diversity Plus: SAg Assay for Monocyte Chemoattractant Protein-1 (MCP1) Biomarker Activity (AID 2283090). Conditions: primary human HUVEC with PBMC; actives raise or lower the signal. In outline:
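MCP-1 levels in the endothelial–PBMC SAg co-culture were quantified by ELISA at 24 h post-dosing; both increases and decreases versus DMSO scored. Cytotoxicity monitored by SRB total protein in parallel cultures.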

Read-out in experiment [17]: Monokine induced gamma interferon (MIG), CXCL9 (gene 4283)
The experiment can be described thus: BSK_SAg_MIG: BioMAP Diversity Plus: SAg Assay for Monokine induced gamma interferon (MIG) Biomarker Activity (AID 2283092). Conditions: primary human HUVEC with PBMC; actives raise or lower the signal. Summed up:
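Measures CXCL9 protein by ELISA in a human vascular primary-cell co-culture (umbilical vein endothelium with PBMC) 24 h after chemical addition. Activity is scored up or down from the DMSO control.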

The source made the active and inactive calls. The calls were made as follows: active = hit-call score of the fitted dose curve at least 0.9, where 1 is the maximum; inactive = score below 0.9.

E-selectin (Homo sapiens), sequence (P16581 whole entry, looked up): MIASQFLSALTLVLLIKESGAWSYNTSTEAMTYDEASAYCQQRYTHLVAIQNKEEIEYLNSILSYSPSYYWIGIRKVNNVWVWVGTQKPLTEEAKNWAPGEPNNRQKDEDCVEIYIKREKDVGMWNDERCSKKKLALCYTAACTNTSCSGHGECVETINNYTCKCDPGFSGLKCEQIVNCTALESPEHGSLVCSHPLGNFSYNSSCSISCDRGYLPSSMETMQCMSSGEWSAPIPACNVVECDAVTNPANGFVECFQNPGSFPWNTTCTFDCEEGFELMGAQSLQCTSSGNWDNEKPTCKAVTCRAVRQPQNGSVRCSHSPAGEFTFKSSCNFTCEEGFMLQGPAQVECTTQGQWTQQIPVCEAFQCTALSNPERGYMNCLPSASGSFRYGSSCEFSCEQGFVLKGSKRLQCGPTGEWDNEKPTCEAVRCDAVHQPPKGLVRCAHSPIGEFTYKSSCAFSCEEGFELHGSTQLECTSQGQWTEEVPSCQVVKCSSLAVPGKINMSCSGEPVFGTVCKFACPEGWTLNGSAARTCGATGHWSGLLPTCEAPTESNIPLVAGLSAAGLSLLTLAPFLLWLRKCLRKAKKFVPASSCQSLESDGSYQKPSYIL
Tumor necrosis factor (Homo sapiens), sequence (P01375 whole entry, looked up): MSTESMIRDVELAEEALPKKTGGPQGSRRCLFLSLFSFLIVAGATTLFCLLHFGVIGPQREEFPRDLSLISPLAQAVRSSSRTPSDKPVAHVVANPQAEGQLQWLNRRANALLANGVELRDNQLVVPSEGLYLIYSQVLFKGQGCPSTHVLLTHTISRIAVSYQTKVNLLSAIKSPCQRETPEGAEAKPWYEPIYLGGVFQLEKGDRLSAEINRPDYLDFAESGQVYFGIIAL

`COC[C@H](C)N(C(=O)CCl)c1c(C)csc1C`: the outcome was “inactive” in experiment [1]; “inactive” in experiment [2]; “inactive” in experiment [3]; “inactive” with CD40, CD40 (gene 958) [4]; “inactive” in [5]; “inactive” in experiment [6]. Further, the result in [7], in experiment [8], in experiment [9], in experiment [10], in [11] and in experiment [12] was inactive. Also, the outcome in experiment [13] was “inactive”; in experiment [14] it was “inactive”; with CD38, CD38 (gene 952), “inactive”; in the experiment with CD40, CD40 (gene 958) [15], “inactive”; with CD69, CD69 (gene 969) it was “inactive”; in experiment [16] it was “inactive”. Further, the result in experiment [17] was inactive.
For `Nc1ncc([N+](=O)[O-])s1`, the outcome in experiment [1] was “inactive”; in experiment [2], “inactive”; in [3], “inactive”; in the experiment with CD40, CD40 (gene 958) [4], “inactive”; in experiment [5] it was “inactive”; in [6], “inactive”. Further, the result in [7], in experiment [8], in [9], in [10], in experiment [11] and in [12] was inactive. For the same compound, the outcome in experiment [13] was “inactive”; in experiment [14], “inactive”; in the experiment with CD38, CD38 (gene 952) it was “inactive”; in the experiment with CD40, CD40 (gene 958) [15], “inactive”; in the experiment with CD69, CD69 (gene 969) it was “inactive”; in experiment [16] it was “inactive”. The result in experiment [17] was inactive.
By AC50 is commonly meant the concentration giving half of the maximal activity seen. Regarding `Oc1c(I)cc(I)cc1I`, the result in [1], in experiment [6], in experiment [8], in experiment [9], in experiment [10] and in experiment [12] was inactive. For the same compound, the outcome in [13] was inactive. Moreover, the AC50 in experiment [2] was 5.35 µM (active); in experiment [3], 31.2 µM (active); with CD40, CD40 (gene 958) [4], 14.2 µM (active); in experiment [5], 27.6 µM (active); in [7] it was 20 µM (active); in experiment [11], 31.1 µM (active). In addition, the half-maximal activity concentration (AC50) in [14] is 14.3 µM (active); in the experiment with CD38, CD38 (gene 952) it was 25.4 µM (active); with CD40, CD40 (gene 958) [15] it was 25.3 µM (active); with CD69, CD69 (gene 969) it was 29.4 µM (active); in experiment [16], 32.3 µM (active); in [17], 34.2 µM (active).
